# A selection: hits, their analogues and other compounds. The true share with any hit is near 3.4%.
# rRNA inh HTS = inhibitors of bacterial rRNA selective over humanized ribosomes | E. coli WT GFP vs humanized-ribosome RFP mutants, fluorescence, 24 h; stronger effect = lower value; DMSO median 0, no signal -100 | GFP signal change (wild-type ribosome), % (no concentration beside the values) | 1.6% of 350,000 active | AID 720706;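 active = significant combined selectivity score with lowered wild-type GFP, culture density cut under 30%, mutant RFP and density less affected; inactive = any of these conditions unmet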
# LGR2 antag = blocks bursicon-induced cAMP signaling via Drosophila LGR2; HEK293 LGR2, CRE-luciferase, bursicon-stimulated, 4 h; inhibition, % at 9.99 µM; 0.35% of 380,000 active;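 active = drop in luminescence signal, shown as inhibition above about 50% in the replicate tests, limit read from the data, passing the limit was not always enough; inconclusive = probably only some replicates passing the limit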;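 note: agonist challenge used bursicon conditioned medium at about half maximal strength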
# PAX8 inh HTS = lowers PAX8-driven luciferase in RMG-I cells. 1.2% of 360,000 active. inhibition, % at 12.6 µM. RMG-I TPO-luciferase reporter, SteadyGlo, 24 h;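 active = mean replicate inhibition at least 60% with every replicate also reaching 60%; inconclusive = only one of the two criteria is met; inactive = mean below 60% and not all replicates reaching 60%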;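 note: luciferase light reporting Pax8 driven TPO promoter activity; plate controls were median of neutral control wells for no effect and mitoxantrone controls for full effect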
# SIRT5 inh = blocks human SIRT5 desuccinylation of peptide. AID 652115. inhibition, % at 15 µM. 1.1% of 330,000 active. Purified SirT5, succinyl-peptide AMC, trypsin-coupled fluorescence; in the data active = inhibition above about 15%; inconclusive = no clear call, values can overlap the other calls
# Target sequence (Q9NXA8 whole entry, looked up): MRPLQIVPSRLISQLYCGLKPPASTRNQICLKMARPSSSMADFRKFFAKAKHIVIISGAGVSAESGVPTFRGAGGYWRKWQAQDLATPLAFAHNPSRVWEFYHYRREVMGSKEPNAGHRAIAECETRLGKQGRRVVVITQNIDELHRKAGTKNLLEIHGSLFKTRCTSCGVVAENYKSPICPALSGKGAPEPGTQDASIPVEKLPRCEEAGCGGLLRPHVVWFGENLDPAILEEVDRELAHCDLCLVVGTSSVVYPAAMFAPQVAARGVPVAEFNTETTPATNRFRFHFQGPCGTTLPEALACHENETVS
# EWS-Fli block = inhibitors of EWS/Fli oncoprotein transcriptional activity; A673 NR0B1-luciferase reporter, viability-normalised; inhibition, % at 12.6 µM; 0.67% of 350,000 active;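 active = mean inhibition of at least 50% after viability correction, with every replicate also passing that limit; inconclusive = mean reaches 50% but only one of two replicates passes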;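 note: firefly luciferase signal divided by Alamar Blue viability fluorescence both relative to DMSO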
# PGC1a acetyl inh = lowers PGC1a acetylation signal in U2OS cells. AlphaScreen anti-acetyl-lysine; with virally co-expressed GCN5 acetyltransferase. inhibition, % at 15.6 µM. 0.17% of 350,000 active. AID 651687;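 active = every replicate shows inhibition of at least 40%; inconclusive = mean inhibition at least 40% but some replicate below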;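 note: 0% = neutral control wells and 100% = positive control wells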
# Active calls of the source: *; ? = inconclusive; · = no result given.
SMILES,rRNA inh HTS,LGR2 antag,PAX8 inh HTS,SIRT5 inh,EWS-Fli block,PGC1a acetyl inh
C[C@@H]1CN([C@@H](C)CO)S(=O)(=O)c2ccc(C3=CCCCC3)cc2O[C@@H]1CN(C)S(=O)(=O)c1ccc(F)cc1,0,16,·,22*,16,-3
C[C@H](CO)N1C[C@H](C)[C@@H](CN(C)C(=O)Nc2ccc(F)cc2)OCCCC[C@H](C)Oc2ccc(NC(=O)Nc3ccc(F)cc3)cc2C1=O,-2,-2,13,8,7,6
O=[N+]([O-])c1ccc(NC(=S)NCCc2ccc(F)cc2)cc1,-51,29,81*,·,-6,·
COc1ccc(N2CCN(C(=O)Nc3ccccc3Cl)CC2)cc1,-23*,29,-9,-5,-21,-3
COc1ccc(C(=O)CCS(=O)(=O)c2ccc(C)cc2)cc1OC,1,8,96*,2,-2,·
Cc1ccc(/C=C2/CNC/C(=C/c3ccc(C)cc3)C2=O)cc1,-14,55*,31,-6,53*,74*
CCn1c(SCC(=O)Nc2ccc(C(C)=O)cc2)nnc1C1CC1,2,0,-16,16*,-12,-2
COc1cc(CN2CC3(CCN(C(=O)CN4CCOCC4)CC3)c3c(n(C)c4cc(OC)ccc34)[C@H]2CO)cc(OC)c1,2,2,·,0,-2,·
COc1ccc(S(=O)(=O)/N=C2/C=CC(=O)C(C)=C2C)cc1,·,·,·,·,·,2
CN1C=C/C(=C\c2cc[n+](C)c3ccccc23)c2ccccc21,-16,28,97*,2,74*,·
C[C@@H]1CN([C@H](C)CO)C(=O)Cc2cc(NC(=O)CCCCCC(=O)Nc3ccccc3N)ccc2O[C@@H]1CN(C)Cc1ccc(Oc2ccccc2)cc1,-4,·,?,16*,20,2
Cc1ccccc1NC(=S)N1CCN(C(=O)c2ccco2)CC1,3,-7,16,-3,10,·
CCOC(=O)c1ccc(N2C(=O)Cc3ccccc3C2=O)cc1,-2,13,5,·,-4,·
Cc1ccc(S(=O)(=O)N[C@@H]2C=C[C@@H](CC(=O)NCCc3ccncc3)O[C@H]2CO)cc1,0,19,-11,-2,3,-2
COc1ccc(C(=O)NN(C)c2nc(C(F)(F)F)nc3ccccc23)cc1,7,-7,94*,-4,56*,9
O=C(N/N=C/c1ccccc1F)C(=O)N1CCCCCC1,3,-14,-18,5,-1,-7
Cc1cccc(N2CCN(C(=O)c3ccc4[nH]c(C)c(C)c4c3)CC2)c1C,2,-10,29,-1,54*,-2
CN(C)CC(=O)Nc1ccc2c(c1)C(=O)N(C)[C@H]1CC[C@H](CC(=O)Nc3ccc(F)cc3)O[C@@H]1CO2,-1,·,·,·,·,·
CC(=O)OCC(=O)C1CCC2C3CC=C4CC(O)CCC4(C)C3CCC12C (stereo not drawn),·,-2,-4,-2,1,-2
BrC(/C=N/N1CCN(Cc2ccccc2)CC1)=C/c1ccccc1,-42*,-31,0,-1,-13,-7
COc1ccc(S(=O)(=O)Nc2ccc3c(c2)C(=O)N([C@@H](C)CO)C[C@@H](C)[C@@H](CN(C)S(=O)(=O)c2ccc(F)cc2)OCCCC[C@H](C)O3)cc1,0,15,-11,16*,5,13
C[C@@H]1CN([C@@H](C)CO)C(=O)c2cc(C3=CCCCC3)cnc2O[C@@H]1CN(C)Cc1ccccn1,-1,-2,·,1,-14,0
CC(=NNC(=S)Nc1ccccc1Cl)c1ccccn1,-12,7,71*,-4,14,17
COc1ccc(-n2nc3c(N4CCC(C(=O)NCc5cccc(C)c5)CC4)nnc(C)c3c2C)cc1,1,-12,102*,-1,·,·
COCC(=O)N(C)C[C@@H]1Oc2cc(-c3ccc(C#N)cc3)ccc2S(=O)(=O)N([C@@H](C)CO)C[C@H]1C,4,-7,-9,-2,-3,-5
